This passage reports normalized growth results from PubChem BioAssay AID1159580 (chemical genetic matrix, 2015).

The nature of this assay: chemical genetic growth profiling, strain panel (AID 1159580).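 Note: tested at 20 µM; growth read once vehicle control cultures reached saturation at 30 °C; 1 = growth at the plate median or of vehicle wells; lower values mean less growth of the strain.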 Particulars: S. cerevisiae deletion strains, growth OD.

In all, about 5,500 compounds went through this assay and about 2,000 (36%) were called active. Inconclusive results (about 18%) are left out. The list shows a part of the results. A number with no mark means an inactive call. Cut-off read from the data, not from the text of the source: active = normalized growth mostly below about 0.91 (no sharp cut-off); inconclusive = no clear call, values can overlap the other calls; inactive = mostly above about 0.92.

In the case of `CC(C(O)c1ccc(O)cc1)N1CCC(Cc2ccccc2)CC1` (stereo not given), the normalized growth is 0.932 (locus YAL013W, strain DEP1, hits give low values); 1.03 (locus YAL040C, strain CLN3, hits give low values); 0.959 (locus YCL061C, strain MRC1 (second series), hits give low values); 0.872 (active) (locus YDR150W, strain NUM1, hits give low values); 0.94 (locus YDR363W, strain ESC2, hits give low values); 1.01 (locus YER002W, strain NOP16, hits give low values). For the same molecule, the normalized growth runs as follows: (locus YGR078C, strain PAC10, hits give low values) 1.01; (locus YGR229C, strain SMI1, hits give low values) 0.785 (active); (locus YMR307W, strain GAS1, hits give low values) 0.994; (locus YNL175C, strain NOP13, hits give low values) 0.935; (locus YNL197C, strain WHI3, hits give low values) 1.03; (locus YNL224C, strain SQS1, hits give low values) 1.03. Further, the normalized growth was 1.04 (locus YOR083W, strain WHI5 (second series), hits give low values); 0.75 (active) (locus YPL055C, strain LGE1, hits give low values); 0.944 (active) (locus YPL241C, strain CIN2, hits give low values).
